Source: PubChem BioAssay AID2384 (Southern Research Specialized Biocontainment Screening …, 2010)
The campaign covered roughly 2,300 compounds. About 1,100 (48%) were called active. So high a share suggests a set chosen from earlier hits. The list shows a part of the results. Results with a measured potency or affinity are listed apart. A number with no mark means an inactive call. The rule behind the calls is not given here.

Assay: inhibitors in S. typhi counter-screen strain, dose response, counter-screen for PhoP regulon inhibitor project, fluorescence, 4 h (AID 2384)
Details: S. typhi GFP reporter counter-screen; series mostly up to 150 µM; inhibition: at the top concentration

Compound	inhibition
COC(=O)c1cc2sccc2n1Cc1nc(-c2ccc(OC)cc2)oc1C	-18.1%
O=C(CSc1nc2ncc(Cl)cc2[nH]1)NCC(=O)Nc1ccc(F)c(F)c1F	36%
Nc1ncnc2nc(SCC(=O)Nc3cccc(C(F)(F)F)c3)[nH]c12	-1.35%
c1cncc(CSc2ccc(-c3cccs3)nn2)c1	3.59%
Cn1c(-c2ccc(CN3CCCCC3)o2)nc2ccccc21	5.64%
COc1ccc(CNc2nc3ccccc3n2C)c(O)c1	9.23%
CCN(CC)S(=O)(=O)c1ccc(/C(O)=C(\C#N)c2nc3ccccc3n2C)cc1	-35.8%
CC1=C(c2ccccc2)SC2=NCCN21	12.6%
COCc1[nH]nc2c1C(c1c(F)cccc1Cl)C(C#N)=C(N)O2 (centres undefined)	14.4%
CC1(C)CC(N2CCN(c3ccccc3)CC2)=CC(=[N+]2CCCC2)C1	-5.38%
CC1CCC[C@H](O)CCCCCc2cc(O)cc(O)c2C(=O)O1 (some centres undefined)	6.87%
CC1=C(C#N)CCC(=O)N1Cc1c(C)cc(C)cc1C	-4.03%
Nn1cnnc1N/N=C\c1ccc(-c2ccccc2[N+](=O)[O-])o1	5.18%
O=[N+]([O-])c1ccc(/C=N/NC(=S)Nc2ccc(Cl)cc2Cl)s1	35.1%
COc1ccc(CNC(=O)CCC(=O)N2C[C@H]3C[C@H](C2)c2cccc(=O)n2C3)cc1	13%
Cc1cc(NS(=O)(=O)c2ccc(NC(=O)C(C)Oc3ccc4c(C)cc(=O)oc4c3)cc2)no1 (centres undefined)	15.6%
COc1cc(OC)nc(NC(=O)C(C)C)n1	-27%
CCNc1nc(N)nc(Oc2ccc(OCCOc3ccc(Cl)cc3Cl)nn2)n1	-7.02%
COc1cc(/C=C/C(=O)O)cc2c1OCCO2	1.36%
CCCC(CCC)C(=O)NCCN1CCOCC1	9.01%

Compound	inhibition
CCn1nccc1C(=O)Nc1cc(Cl)cc(Cl)c1	16.1%
CCOC(=O)/C=C1/N(C)c2ccccc2C1(C)C	-0.1%
O=Cc1ccc(O)cc1O	12.6%
CCCOc1ccc(-c2cn3ccccc3n2)cc1	27.4%
Cc1ccc(-c2noc(CN3CCCCC3)n2)cc1	-23.5%
Cc1ccc2nsnc2c1S(=O)(=O)NCc1ccc2c(c1)OCO2	-30.8%
Cc1[nH]nc2c1C(c1ccc(-c3ccccc3C#N)o1)C(C#N)=C(N)O2 (centres undefined)	-6.53%
COc1ccc(NC(=O)CN(C)S(=O)(=O)c2ccc(Cl)cc2)cc1Cl	-14.6%
O=C(NCc1cccnc1)c1ccc(COc2ccc(Cl)cc2)cc1	-28.3%
Cn1cc(S(=O)(=O)NCC2CCCO2)c(=O)n(C)c1=O (centres undefined)	19.2%
C[C@]1(OC(=O)/C=C/c2ccccc2)C[C@@H](O)[C@]2(O)C=CO[C@@H](O[C@@H]3O[C@H](CO)[C@@H](O)[C@H](O)[C@H]3O)[C@@H]21	6.78%
O=C(/C=C/c1ccccc1)NNC(=O)c1ccco1	-2.38%
CC(=O)c1cccc(NC(=S)NNC(=O)c2ccco2)c1	21.6%
O=C(/C=C/c1ccco1)NC(=S)Nc1cccc(-c2nc3ccccc3o2)c1	-13.3%
O=C(NC(=S)Nc1c(F)cc(F)cc1Br)c1ccc2c(c1)OCCO2	-19%
COc1ccc(C(C(=O)Nc2ccc(C(C)C)cc2)N(Cc2ccco2)C(=O)CC2NC(=O)NC2=O)cc1 (centres undefined)	-0.89%
Nc1nc(=S)c2[nH]cnc2[nH]1	32.3%
COc1ccc(C2C3=C(CC(C)(C)CC3=O)Nc3cc4c(cc32)OCO4)cc1 (centres undefined)	-48.3%
O=C(CSc1ccccc1)N1CCC(N2CCC(C(=O)N3CCCC3)CC2)CC1	-12.2%
C[C@@H](C(=O)NC1CCCC1)N1C(=O)N2CCc3c([nH]c4ccccc34)[C@@]2(C)C1=O	-17.4%

Compound	inhibition
CCOC(=O)c1cccc(NC(=O)C2CCC(CNc3c(N4CCOCC4)c(=O)c3=O)CC2)c1 (centres undefined)	-22.3%
O=C(c1cccs1)N1CCC(N2CCN(c3ccccc3)CC2)CC1	-17.6%
O=C(C[n+]1cn(C(F)F)c2ccccc21)c1ccc(Br)cc1	-14.8%
CCN1CCN(C2=C(NS(=O)(=O)c3ccc(Br)cc3)C(=O)c3ccccc3C2=O)CC1	17.3%
CC(=O)C1=C(O)C(=O)N(CCN2CCOCC2)C1c1ccccc1 (centres undefined)	10.7%
CCN1CCN(c2cc(C)c3cc(NC(=S)N4CCN(c5ccccc5F)CC4)ccc3n2)CC1	35.7%
COc1ccc(C(=O)N2CCN(C(=O)Cc3ccccc3)CC2)cc1OC	-1.09%
CCc1ccc(C(=O)CC2(O)C(=O)N(CN3CCOCC3)c3ccccc32)cc1 (centres undefined)	13.2%
Cn1c(=NC(=O)COc2ccccc2)sc2cccc(F)c21	0.24%
Cc1cc(NC(=O)/C=C/C(=O)N(c2ccccc2C)C(C(=O)NC2CCCC2)c2ccc(F)cc2)no1 (centres undefined)	6.86%
CC(=O)c1c(N2CCN(c3cccc(Cl)c3)CC2)nc(=S)n(-c2ccccc2)c1C	-38.1%
Cc1cnc(C(=O)OCC(=O)Nc2cccc(Cl)c2)cn1	0.83%
NC(=O)SCC(=O)Nc1ccc(Cl)c(Cl)c1	32%
CCc1cccc(NC(=O)CSC2=NS(=O)(=O)c3ccccc32)c1	7.63%
Cc1ccc(NC(=O)c2cc(NC(=O)CCCC(=O)O)ccc2Cl)cc1Cl	-19.6%
O=C(Cc1ccccc1)NCC(=O)Nc1cccc(Cl)c1	6.95%
O=C(COc1ccc(Cl)cc1)Nc1cccc(-c2ccc3nncn3n2)c1	-14.3%
CCOC(=O)c1ccc(NC(=O)CSC(=S)N2CCOCC2)cc1	-22.6%
O=C(Nc1ccc(Cl)cc1)N1CCOC12CCC1(CC2)OCCO1	7.84%
